Out of some 5,500 compounds screened, about 2,000 (36%) were called active. Inconclusive results (about 18%) are left out. No stated cut-off is given here; in the data, active means normalized growth mostly below about 0.91 (no sharp cut-off); inconclusive means no clear call, values can overlap the other calls; inactive means mostly above about 0.92. Some of the results follow.
Assay: chemical genetic growth profiling, strain panel (AID 1159580);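 further: tested at 20 µM; growth read once vehicle control cultures reached saturation at 30 °C; 1 = growth at the plate median or of vehicle wells; lower values mean less growth of the strain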
Conditions: growth OD

Measured: normalized growth

CCOC(=O)/C=C(\C)OP(=O)(OC)OC
inactive: S. cerevisiae deletion strains, locus YAL013W, strain DEP1, hits give low values 0.973 | S. cerevisiae deletion strains, locus YBR021W, strain FUR4, hits give low values 1.02 | S. cerevisiae deletion strains, locus YBR229C, strain ROT2, hits give low values 0.948 | S. cerevisiae deletion strains, locus YCL029C, strain bik1, hits give low values 0.989 | S. cerevisiae deletion strains, locus YDL035C, strain GPR1, hits give low values 0.981 | S. cerevisiae deletion strains, locus YDL074C, strain BRE1, hits give low values 0.937 | S. cerevisiae deletion strains, locus YDL101C, strain DUN1, hits give low values 0.967 | S. cerevisiae deletion strains, locus YDL134C, strain PPH21, hits give low values 0.989 | S. cerevisiae deletion strains, locus YDL185W, strain tfp1, hits give low values 0.983 | S. cerevisiae deletion strains, locus YDL192W, strain arf1, hits give low values 0.992 | S. cerevisiae deletion strains, locus YDR101C, strain arx1, hits give low values 1 | S. cerevisiae deletion strains, locus YDR150W, strain NUM1, hits give low values 0.989 | S. cerevisiae deletion strains, locus YDR162C, strain NBP2, hits give low values 0.982 | S. cerevisiae deletion strains, locus YDR318W, strain mcm21, hits give low values 0.987 | S. cerevisiae deletion strains, locus YDR388W, hits give low values 1.01 | S. cerevisiae deletion strains, locus YDR502C, strain sam2, hits give low values 0.996 | S. cerevisiae deletion strains, locus YEL061C, strain CIN8, hits give low values 0.99 | S. cerevisiae deletion strains, locus YER110C, hits give low values 0.992 | S. cerevisiae deletion strains, locus YER155C, strain BEM2, hits give low values 0.984 | S. cerevisiae deletion strains, locus YER167W, strain BCK2, hits give low values 0.988 | S. cerevisiae deletion strains, locus YGL078C, strain dbp3, hits give low values 1.01 | S. cerevisiae deletion strains, locus YGL086W, strain mad1, hits give low values 0.993 | S. cerevisiae deletion strains, locus YGL248W, strain PDE1, hits give low values 0.977 | S. cerevisiae deletion strains, locus YGR078C, strain PAC10, hits give low values 0.983 | S. cerevisiae deletion strains, locus YGR135W, strain pre9, hits give low values 0.988 | S. cerevisiae deletion strains, locus YGR229C, strain SMI1, hits give low values 0.984 | S. cerevisiae deletion strains, locus YGR252W, strain gcn5, hits give low values 0.998 | S. cerevisiae deletion strains, locus YHR030C, strain SLT2, hits give low values 0.99 | S. cerevisiae deletion strains, locus YHR079C, strain IRE1 (second series), hits give low values 1 | S. cerevisiae deletion strains, locus YHR094C, strain hxt1, hits give low values 1.01 | S. cerevisiae deletion strains, locus YHR129C, strain ARP1, hits give low values 0.974 | S. cerevisiae deletion strains, locus YHR200W, strain rpn10, hits give low values 0.994 | S. cerevisiae deletion strains, locus YIL066C, strain RNR3, hits give low values 0.985 | S. cerevisiae deletion strains, locus YIL073C, strain SPO22, hits give low values 1.03 | S. cerevisiae deletion strains, locus YIL125W, strain kgd1, hits give low values 0.993 | S. cerevisiae deletion strains, locus YIR030C, strain dcg1, hits give low values 0.996 | S. cerevisiae deletion strains, locus YJL095W, strain BCK1, hits give low values 0.994 | S. cerevisiae deletion strains, locus YJL134W, strain LCB3, hits give low values 0.987 | S. cerevisiae deletion strains, locus YJL168C, strain set2, hits give low values 0.991 | S. cerevisiae deletion strains, locus YJL187C, strain SWE1 (second series), hits give low values 0.983 | S. cerevisiae deletion strains, locus YJR043C, strain POL32, hits give low values 0.985 | S. cerevisiae deletion strains, locus YJR075W, strain HOC1, hits give low values 0.983 | S. cerevisiae deletion strains, locus YKL009W, strain mrt4, hits give low values 0.947 | S. cerevisiae deletion strains, locus YKL068W, hits give low values 0.998 | S. cerevisiae deletion strains, locus YKL085W, strain MDH1 (second series), hits give low values 0.989 | S. cerevisiae deletion strains, locus YKL085W, strain MDH1, hits give low values 0.989 | S. cerevisiae deletion strains, locus YKL190W, strain CNB1, hits give low values 0.995 | S. cerevisiae deletion strains, locus YKR001C, strain vps1, hits give low values 1 | S. cerevisiae deletion strains, locus YLR039C, strain RIC1, hits give low values 0.976 | S. cerevisiae deletion strains, locus YLR058C, strain SHM2, hits give low values 0.981 | S. cerevisiae deletion strains, locus YLR102C, strain apc9, hits give low values 0.993 | S. cerevisiae deletion strains, locus YLR262C, strain YPT6, hits give low values 0.977 | S. cerevisiae deletion strains, locus YLR268W, strain sec22, hits give low values 0.998 | S. cerevisiae deletion strains, locus YLR330W, strain CHS5, hits give low values 0.986 | S. cerevisiae deletion strains, locus YLR342W, strain FKS1 (second series), hits give low values 1.02 | S. cerevisiae deletion strains, locus YLR371W, strain rom2, hits give low values 0.996 | S. cerevisiae deletion strains, locus YLR418C, strain cdc73, hits give low values 1.01 | S. cerevisiae deletion strains, locus YML016C, strain PPZ1, hits give low values 0.986 | S. cerevisiae deletion strains, locus YML032C, strain rad52, hits give low values 1 | S. cerevisiae deletion strains, locus YML124C, strain tub3, hits give low values 1 | S. cerevisiae deletion strains, locus YMR078C, strain ctf18, hits give low values 0.999 | S. cerevisiae deletion strains, locus YMR223W, strain ubp8, hits give low values 0.996 | S. cerevisiae deletion strains, locus YMR263W, strain SAP30, hits give low values 0.987 | S. cerevisiae deletion strains, locus YMR307W, strain GAS1, hits give low values 1.04 | S. cerevisiae deletion strains, locus YNL067W, strain RPL9B, hits give low values 0.982 | S. cerevisiae deletion strains, locus YNL128W, strain TEP1, hits give low values 0.951 | S. cerevisiae deletion strains, locus YNL153C, strain GIM3, hits give low values 0.985 | S. cerevisiae deletion strains, locus YNL233W, strain BNI4, hits give low values 0.997 | S. cerevisiae deletion strains, locus YNL250W, strain rad50, hits give low values 0.983 | S. cerevisiae deletion strains, locus YNL271C, strain bni1, hits give low values 1 | S. cerevisiae deletion strains, locus YNL298W, strain CLA4, hits give low values 1.01 | S. cerevisiae deletion strains, locus YNL307C, strain MCK1, hits give low values 1.01 | S. cerevisiae deletion strains, locus YNL322C, strain KRE1, hits give low values 0.977 | S. cerevisiae deletion strains, locus YNR052C, strain pop2, hits give low values 0.996 | S. cerevisiae deletion strains, locus YOL006C, strain TOP1, hits give low values 0.926 | S. cerevisiae deletion strains, locus YOL012C, strain htz1 0.854 | S. cerevisiae deletion strains, locus YOL147C, strain pex11, hits give low values 1.01 | S. cerevisiae deletion strains, locus YOR061W, strain CKA2, hits give low values 0.961 | S. cerevisiae deletion strains, locus YOR069W, strain VPS5, hits give low values 0.99 | S. cerevisiae deletion strains, locus YOR136W, strain idh2, hits give low values 0.993 | S. cerevisiae deletion strains, locus YOR144C, strain elg1, hits give low values 0.997 | S. cerevisiae deletion strains, locus YOR184W, strain ser1, hits give low values 1.01 | S. cerevisiae deletion strains, locus YOR316C, strain cot1, hits give low values 0.981 | S. cerevisiae deletion strains, locus YPL055C, strain LGE1, hits give low values 0.975 | S. cerevisiae deletion strains, locus YPL241C, strain CIN2, hits give low values 0.993 | S. cerevisiae deletion strains, locus YPR119W, strain clb2, hits give low values 1 | S. cerevisiae deletion strains, locus YPR141C, strain kar3, hits give low values 0.991 | S. cerevisiae deletion strains, locus YPR163C, strain tif3, hits give low values 1.01 | S. cerevisiae deletion strains, locus YPR167C, strain met16, hits give low values 0.995 | S. cerevisiae deletion strains, strain wtn01, hits give low values 1 | S. cerevisiae strains, strain wild type, hits give low values 0.985
